Reference: PubChem BioAssay AID2284193 (EPA ToxCast)
Active and inactive are the calls of the source. How the source made its calls: active means hit-call score of the fitted dose curve at least 0.9, where 1 is the maximum; inactive means score below 0.9.

Target: human Tachykinin Receptor NK1 Agonism, TACR1 (gene 6869) (UniProt P25103)
Test: ERF_TW_GPCR_hTACR1: Eurofins (ERF) G Protein-Coupled Receptor (GPCR) Radioligand Binding LeadHunter Assay for human Tachykinin Receptor NK1 Agonism
Method: ERF_TW_GPCR_hTACR1 is a biochemical, single-readout assay that uses extracted gene-proteins in a cell-free assay. Measurements were taken 1.5 hour after chemical dosing in a 96-well plate. See NK1 Human Tachykinin GPCR Binding (Agonist Radioligand) Assay, Panlabs.ERF_TW_GPCR_hTACR1 is an assay component calculated from the ERF_TW_GPCR_hTACR1 assay. It is designed to measure radioligand binding using a type of binding reporter as detected by scintillation counting with radiometry technology.Data from the assay component ERF_TW_GPCR_hTACR1 was analyzed at the assay endpoint, ERF_TW_GPCR_hTACR1, in the positive analysis fitting direction relative to DMSO as the negative control and baseline of activity. Using a type of binding reporter, gain-of-signal activity can be used to understand changes in radioligand binding as they relate to gene TACR1. To generalize the intended target to other relatable targets, this assay endpoint is annotated to the gpcr intended target family, where the subfamily is tachykinin.
Human recombinant neurokinin NK1 receptors expressed in CHO cells are used in modified Tris-HCL buffer pH 7.4. A 36 ug aliquot is incubated with 0.8 nM [3H]Substance P for 90 minutes at 4C. Non-specific binding is estimated in the presence of 10 uM L-703,606. Receptors are filtered and washed, the filters are then counted to determine [3H]Substance P specifically bound. […]

human Tachykinin Receptor NK1 Agonism, TACR1 (gene 6869), sequence (P25103 whole entry, looked up): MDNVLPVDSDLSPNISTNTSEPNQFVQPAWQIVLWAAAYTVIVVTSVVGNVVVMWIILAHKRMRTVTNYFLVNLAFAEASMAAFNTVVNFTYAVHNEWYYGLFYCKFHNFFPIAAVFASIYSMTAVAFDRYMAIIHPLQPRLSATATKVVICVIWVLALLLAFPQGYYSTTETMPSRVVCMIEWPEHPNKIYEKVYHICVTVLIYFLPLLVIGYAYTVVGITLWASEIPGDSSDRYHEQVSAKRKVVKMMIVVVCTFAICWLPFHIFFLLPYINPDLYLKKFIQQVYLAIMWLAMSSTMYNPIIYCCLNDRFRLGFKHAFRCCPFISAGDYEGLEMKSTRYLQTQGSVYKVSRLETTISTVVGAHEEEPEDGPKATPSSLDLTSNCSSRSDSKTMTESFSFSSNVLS

SMILES | AC50 | outcome
COc1cc(CCC(=O)CC(=O)CCc2ccc(O)c(OC)c2)ccc1O | 5 µM (active) | 
CCCCC[C@H](O)CC(=O)CCc1ccc(O)c(OC)c1 |  | inactive
